# Bioassay records deposited in PubChem BioAssay by National Center for Advancing Translational Sciences (NCATS).
# HepG2 tox: HepG2 cytotoxicity, counter-screen for TGF-b inhibitors | HepG2 CAGA-GFP viability, ATP luminescence, 18 h | Potency, µM (titrated, usually from 46.1 µM), for the others: at the top dose activity change, negative = cytotoxicity, actives largely listed as cytotoxic | 410,000 tested, 0.76% active | AID 588856; note: potency is the fitted concentration of half-maximal effect
#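 CellTiter-Glo luminescence gave cytotoxicity after 18 hours at 37 degrees C. The cells were HepG2 CAGA-GFP in 1% FBS DMEM, stimulated with 500 pg/mL TGF-beta after compound addition. %Activity was normalised to no-cell wells (complete cell-killing) and DMSO (no toxicity), and curves were fitted and classified.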
# LDHA inh: blocks human lactate dehydrogenase A; 480,000 tested, 0.15% active; P00338; purified LDHA, NADH/diaphorase-resazurin fluorescence; hits give low values; activity change, % (values are at about 110 or 230 µM); in the data active = activity change below about -30%; inconclusive = mostly about -25% to -30%;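 note: plate controls were DMSO wells for no effect and wells without enzyme for full effect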
#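 Human LDH5 at 2 nM final in Tris HCl pH 7.4 with 0.06 mM NADH and 0.2 mM pyruvate, reacted 5 minutes at room temperature. Remaining NADH coupled via diaphorase/resazurin; resorufin fluorescence read at 0 and 20 minutes, normalized to enzyme-free and DMSO wells.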
# ATXN2 expr inh: reduces ATXN2 reporter expression in HEK-293 cells | HEK-293 ATXN2-luciferase reporter, luminescence, 24 h | Potency, µM (titrated, usually from 57 µM), inactives show top-dose activity change, negative = inhibition, hits mostly inhibitors | 360,000 tested, 0.72% active; note: potency is the fitted concentration of half-maximal effect; % is set by controls: 0 for no effect and ±100 for the full control effect; nearly all actives have a fitted effect of over 55% in size
#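 ATXN2-luciferase reporter cells (luciferase flanked by upstream and downstream ATXN2 gene portions) were treated 24 h at 37 °C with compounds at up to 57 uM. SteadyGlo luminescence gave expression; GF-AFC fluorescence gave viability.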
# ATXN viability: viability counter-screen for ATXN expression inhibitors; 400,000 tested, 0.49% active; AID 651635; Potency, µM (series often up to 56.7 µM), usual class: cytotoxic; S2 cells (HEK-293 line with an ATXN2-luciferase reporter) viability, CellTiter-Fluor protease fluorescence, 24 h; note: potency is the fitted concentration of half-maximal effect; nearly all actives have a fitted effect of over 40% in size
# TGFb SMAD3 inh: blocks TGF-b signaling. AID 588855. 410,000 tested, 1.2% active. Potency, µM (doses to about 46.1 µM), for the others: top-dose activity, negative = inhibition, usual class: inhibitors. HepG2 CAGA-GFP TGF-b/SMAD3 reporter, GFP fluorescence, 18 h; TGF-beta stimulated, 500 pg/mL final; note: potency is the fitted concentration of half-maximal effect; % is set by controls: 0 for no effect and ±100 for the full control effect; nearly all actives have a fitted effect of over 65% in size
#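 First, reporter cells (HEPG2 CAGA-GFP) rested 2 h at 37 degrees C. Next, compounds were pinned in and TGF-beta added to 500 pg/mL final. After 18 h, GFP was imaged per cell and summed per well.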
# mIDH1 inhibitor: blocks human mutant IDH1 R132H enzyme; O75874; IDH1-R132H enzyme, NADPH consumption, diaphorase/resazurin fluorescence; Potency, µM (top dose mostly 76.6 µM), without a hit: top-dose activity change, negative = inhibition, hits mostly inhibitors; 390,000 tested, 0.093% active; AID 602179; note: potency is the fitted concentration of half-maximal effect; % is set by controls: 0 for no effect and ±100 for the full control effect; nearly all actives have a fitted effect of over 65% in size
# Target sequence (O75874 whole entry R132H, stated change not applied): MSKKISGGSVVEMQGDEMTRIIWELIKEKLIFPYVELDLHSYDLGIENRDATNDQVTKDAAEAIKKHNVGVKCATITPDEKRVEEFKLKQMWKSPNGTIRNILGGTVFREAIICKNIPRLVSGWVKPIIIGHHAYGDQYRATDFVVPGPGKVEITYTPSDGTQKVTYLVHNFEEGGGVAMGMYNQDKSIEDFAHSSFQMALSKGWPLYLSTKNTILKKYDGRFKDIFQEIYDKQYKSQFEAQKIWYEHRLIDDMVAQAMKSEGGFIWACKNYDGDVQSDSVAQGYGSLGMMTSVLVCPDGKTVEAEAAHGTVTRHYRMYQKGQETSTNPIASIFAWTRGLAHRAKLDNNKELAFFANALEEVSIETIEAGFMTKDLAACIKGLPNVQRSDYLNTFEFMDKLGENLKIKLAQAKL
#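 IDH1-R132H (0.5 ug/mL) preincubated 30 min with compound, then NADPH (0.016 mM) and alpha-KG (2 mM) added; 80 min at RT, pH 7.5. Remaining NADPH coupled via diaphorase/resazurin to fluorescence (540/590 nm); concentration-response curves normalized to no-enzyme control.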
# Starred values were filed as active, the others as inactive; i = inactive; ? = inconclusive; · = no result given; ! = not confirmed by another sample; [ ] = dose if it differs, or a comment. The list is not random: actives were taken first. Their share in the collection is about 2.2%. Unless noted, calls come from the whole dose curve; as a rule, active = well fitted curve in the direction sought with a large enough effect; inconclusive = small, poorly fitted or top-dose-only effect, or another doubt; inactive = no such curve, though single readings can be large; an effect the other way counts as inactive or inconclusive.
SMILES,HepG2 tox,LDHA inh,ATXN2 expr inh,ATXN viability,TGFb SMAD3 inh,mIDH1 inhibitor
COc1ccccc1CNc1nc(NCc2ccc3occc3c2)c2sccc2n1,11.2µM*,-4.0,?,?,?,·
COc1cc(C(CCN2CCCC2)c2c(OC)cc(OC)c3c(C)cc(=O)oc23)cc(OC)c1OC (centres undefined),-0.5%,-0.1,10.4%,?,2.9%,-4.5%
COc1cccc(-c2nc(-c3ccccn3)no2)c1,10µM*,-10.6,?,i,5.5%,6.2%
Cc1cc(C)c(C(=O)COC(=O)c2nn(C)c(=O)c3ccccc23)cc1C,0.3%,-1.8,-6.3%,i,-0.9%,4.0%
O=C(NNC(=S)Nc1cccc(C(F)(F)F)c1)c1ccccc1Cl,-83.8%,-5.7,?,i,14.1µM*,5.8%
Cc1oc2c(C)c3oc(=O)c(CC(=O)N4CCCCC4)c(C)c3cc2c1C,-0.8%,-13.1,·,·,-16.5%,-8.5%
COc1ccc(N(CC(=O)Nc2ccc(Cl)cc2)S(=O)(=O)c2c(C)n[nH]c2C)cc1,-12.0%,0.1,2.6%,i,?,3.6%
O=C(CNC(=O)c1cccc(F)c1)N/N=C/c1cc(Br)ccc1OC(=O)/C=C/c1ccco1,-26.2%,-0.7,28.2µM*,i,?,-6.4%
O=[N+]([O-])c1ccc(Sc2cccc3cccnc23)c([N+](=O)[O-])c1,-105.4%,-0.7,?,6.31µM*,3.98µM*,44.1%
O=C1Cc2c(-c3ccccc3)cc(-c3cccc(Cl)c3)nc2-c2ccccc2N1,0.891µM*,-1.5,?,?,-7.7%,0.8%
CCN(Cc1ccccc1)S(=O)(=O)c1ccc(C(=O)N(CCCN(C)C)c2nc3cc(C)cc(C)c3s2)cc1,i,-2.0,?,25.1µM*,?,-2.1%
C[C@]12c3[nH]c4ccccc4c3CCN1C(=O)C(CC(=O)NCc1cccc(C(F)(F)F)c1)C[C@@H]2C(=O)N1CCCCC1 (some centres undefined),-17.5%,-0.2,0.0%,?,11.2µM*,-18.7%
Cc1ccccc1NC(=O)c1c(NC(=O)C(F)(F)F)sc2c1CCCCC2,-38.0%,4.3,·,·,1.41µM*,-12.3%
O=[N+]([O-])c1ccc(Sc2cccc3cccnc23)cc1,-14.8%,-2.2,50.7%,i,-7.2%,35.7%
N/C(Cc1ccc([N+](=O)[O-])cc1)=N\OC(=O)C(c1ccccc1)c1ccccc1,-49.6%,2.5,?,·,-24.2%,-3.3%
Cc1ccc(-c2nnc(Nc3cccc(O)c3)c3ccccc23)cc1S(=O)(=O)NCCO,-2.6%,-6.0,-20.5%,i,2.2%,-3.4%
O/N=C(/Cc1ccccc1)c1ccc(O)cc1O,·,0.6,·,·,·,·
COc1ccc(/C(C)=N/OCC(=O)N=Nc2c(O)[nH]c3ccccc23)cc1,31.5%,-8.8,-30.7%,i,12.6%,15.8%
O=C1C(c2ccccc2)=[N+]([O-])c2ccccc21,11.2µM*,17.4,?,?,?,15.4%
Cc1cccc(N(C)S(=O)(=O)c2nnc(NC(=O)C(C)(C)C)s2)c1,-13.3%,3.3,·,·,-44.4%,12.4%
Cc1[nH]c2ccccc2c1/C=N/Nc1nc(Nc2ccccc2)nc(N2CCOCC2)n1,-31.9%,1.8,-17.8%,i,-4.2%,-3.1%
COc1ccc(C2=Nn3c(nnc3-c3ccccc3Cl)SC2)cc1OCC1CC1,-18.1%,0.1,?,?,10µM*,·
CC[C@@]1(c2ccccc2OC)ON(c2ccccc2C(F)(F)F)C1=O,14.1µM*,1.7,22.4µM*,·,?,9.2%
CC1CCC(N2CCN(S(C)(=O)=O)CC2)CC1 (centres undefined),-6.2%,-33.7*,-0.7%,i,?,13.3%
CSc1nc(SCC(=O)NC(c2ccccc2)c2ccccc2)c2c3c(sc2n1)CN(C)CC3,-36.0%,-12.5,20µM*,28.2µM*,-6.6%,-4.5%
SMILES,HepG2 tox,LDHA inh,ATXN2 expr inh,ATXN viability,TGFb SMAD3 inh,mIDH1 inhibitor
CN(C)CCOc1ccc(C(C)(C)c2ccccc2)cc1,48.0%,-37.8*,-2.3%,i,-12.4%,5.5%
C=CC(C)(C)c1c(O)c(CC=C(C)C)c(O)c2c(=O)c3ccc(O)c(O)c3oc12,14.1µM*,2.2,?,28.2µM*,11.2µM*,?
O=C(NC1CCCCC1)c1n[nH]c2c1CCCCC2,-48.6%,-10.9,10µM*,i,16.0%,-1.7%
O=C(N/N=C/c1cc([N+](=O)[O-])ccc1O)c1cccc2cc[nH]c12,-83.4%,-3.4,3.16µM*,?,12.6µM*,0.1%
CN[C@H]1[C@@H](O)[C@@H]2O[C@@H]3O[C@H](C)CC(=O)[C@]3(O)O[C@@H]2[C@@H](NC)[C@H]1O,·,·,27.3µM*,·,·,·
CCOC(=O)c1c(N2C(=O)Nc3ccccc3N2O)n[nH]c1-c1cccc(OC)c1,-1.4%,-0.9,13.7%,i,5.6%,12.2%
CCCNC(=O)C1CC2Cn3c(nc4ccccc43)C2N1C (centres undefined),-1.1%,2.3,7.2%,i,-13.4%,-3.7%
COc1ccccc1NC(=O)Cc1nc(CCl)cs1,-0.5%,1.5,-25.7%,i,-9.5%,-0.3%
COc1ccccc1/C=C/C(=O)Oc1cccc2cccnc12,10µM*,0.4,·,?,7.94µM*,-4.0%
CCN1CCN(Cc2ccc(NC(=O)c3cc(NC(=O)c4cnnc5ccccc45)cc(OC)c3)cc2C(F)(F)F)CC1,17.8µM*!,3.6,?,?,?,-2.9%
Cc1cccc(C2=NN(c3ccccc3)[C@@H](C(=O)N3CCOC3=O)[C@@H]2c2ccc(F)cc2)c1,-15.8%,3.6,-3.9%,·,17.8µM*,17.5%
CSc1cccc(NC(=O)C2CCCN(C(=O)c3cnn(-c4ccc(F)cc4)c3-n3cccc3)C2)c1 (centres undefined),-26.2%,2.4,·,·,17.8µM*,-6.3%
COc1ccccc1NC(=O)CN1CCN(CC(=O)Nc2ccc(C)c(F)c2)CC1,-6.4%,0.8,-21.7%,i,-12.6%,7.7%
COc1cccc(-c2nc3c(c(C)nn3-c3ccccc3)c3cc(OC)c(OC)cc23)c1,-12.4%,-15.1,0.7%,i,?,?
COc1ccc(NC(=O)NNC(=O)COc2ccc(Cl)cc2C)cc1OC,-24.2%,-5.1,-3.0%,i,3.6%,2.7%
CC(=O)c1ccc(-c2cccs2)s1,-36.7%,-2.0,-0.6%[11.3 µM],i,10µM*,-7.1%
COc1ccc(-c2cc(C3CCN(CC(O)C(F)(F)F)CC3)[nH]n2)cc1 (centres undefined),-34.0%,1.9,·,i,-19.2%,5.1%
O=C(N/N=C\c1c(O)ccc2ccccc12)c1ccc(O)cc1,-31.9%,4.7,?,?,-0.3%,16.4%
Cc1oc(-c2cccc(Cl)c2)nc1CN1CCCC(C(=O)NCc2ccc(Cl)cc2)C1 (centres undefined),-6.6%,-4.0,2.1%,i,?,2.2%
